Test results from PubChem BioAssay (EPA / NIEHS).
Several values for one entry are separate records, joined by “and”; a condition that tells them apart may be missing. Equal values may be shown once. Inconclusive results are not listed. Activity calls are given as the source filed them. The calls were made as follows, unless noted: active = hit-call score of the fitted dose curve at least 0.9, where 1 is the maximum; inconclusive = response in the unintended direction; inactive = score below 0.9.

How the values were obtained:
[1] = target: human Peroxisome Proliferator-activated Receptor delta (PPARd), PPARD (gene 5467) (UniProt Q03181); assay: ATG_PPARd_TRANS: Attagene TRANS-FACTORIAL HepG2 Assay for human Peroxisome Proliferator-activated Receptor delta (PPARd) (AID 2283002)
Procedure, shortened: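 HepG2 cells transiently transfected with multiplexed GAL4-UAS reporter units and exogenous chimeric NR-Gal4 proteins; 24 h compound exposure. Reporter mRNA measured by RT-PCR, 6-FAM labelling, HpaI digestion and capillary electrophoresis; gain of signal versus DMSO.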

[2] = target: Peroxisome proliferator-activated receptor gamma (Homo sapiens) (UniProt P37231); assay: ATG_PPARg_TRANS: Attagene TRANS-FACTORIAL HepG2 Assay for human Peroxisome Proliferator-activated Receptor-gamma (PPARg) (AID 2283007)
Procedure, shortened: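 HepG2 cells transiently transfected with multiplexed GAL4-UAS reporter units and exogenous chimeric NR-Gal4 proteins; reporter mRNA quantified after 24 h compound exposure by RT-PCR, fluorescent labelling, HpaI digestion and capillary electrophoresis; gain-of-signal fitted versus DMSO baseline.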

[3] = target: Nuclear receptor subfamily 1 group I member 2 (Homo sapiens) (UniProt O75469); assay: ATG_PXR_TRANS: Attagene TRANS-FACTORIAL HepG2 Assay for human Pregnane X Receptor (PXR) (AID 2283008)
Procedure, shortened: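 Transactivation by exogenous PXR–GAL4 fusion measured as reporter transcript induction after 24 h compound treatment of transfected human HepG2 cells. Read-out via RT-PCR and capillary electrophoresis of labelled fragments, fitted upward relative to DMSO.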

[4] = target: human Retinoic Acid Receptor beta (RARb), RARB (gene 5915) (UniProt P10826); assay: ATG_RARb_TRANS: Attagene TRANS-FACTORIAL HepG2 Assay for human Retinoic Acid Receptor beta (AID 2283004)
Procedure, shortened: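 Transient transfection of HepG2 with multiple reporter units → chemical dosing, 24 h → total RNA isolation → RT with oligo(dT) → reporter-specific PCR, 6-FAM primer extension, HpaI digest → capillary electrophoresis. Positive direction vs DMSO control.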

[5] = target: Retinoic acid receptor alpha (Homo sapiens) (UniProt P10276); assay: ATG_RARa_TRANS: Attagene TRANS-FACTORIAL HepG2 Assay for human Retinoic Acid Receptor alpha (RARa) (AID 2283005)
Procedure, shortened: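 HepG2 cells transiently transfected with multiple reporter units expressing chimeric RARα-GAL4 fusion, with GAL4-UAS-driven reporters. After 24 h compound exposure, reporter mRNA induction quantified by RT-PCR and capillary electrophoresis with fluorescent labeling; gain-of-signal fitted relative to DMSO control.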

[6] = read-out: Intercellular Adhesion Molecule 1 (ICAM1), ICAM1 (gene 3383); assay: BSK_3C_ICAM1: BioMAP Diversity Plus: 3C Assay for Intercellular Adhesion Molecule 1 (ICAM1) Biomarker Activity (AID 2283003; active = hit-call score of the fitted dose curve at least 0.9, where 1 is the maximum; inactive = score below 0.9); details: primary human endothelial cells (HUVEC); actives raise or lower the signal
Procedure, shortened: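 ELISA read-out of ICAM-1; HUVEC (primary human), 3C system, 24 h post-dosing; bidirectional fit vs DMSO baseline.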

[7] = BSK_3C_Proliferation: Cell Proliferation Assessment in the BioMAP Diversity Plus: 3C Assay (AID 2283006; active = hit-call score of the fitted dose curve at least 0.9, where 1 is the maximum; inactive = score below 0.9;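 as to AC50: potency may reflect either rise or fall in cell number versus DMSO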); details: primary human endothelial cells (HUVEC)
Procedure, shortened: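 HUVEC, sub-confluent; 48 h chemical exposure; 10% TCA fix, 0.1% SRB stain, A560 total protein. Gain or loss of signal fitted both directions vs DMSO control.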

[8] = target: human Retinoic Acid Receptor gamma (RARg), RARG (gene 5916) (UniProt P13631); assay: ATG_RARg_TRANS: Attagene TRANS-FACTORIAL HepG2 Assay for human Retinoic Acid Receptor gamma (RARg) (AID 2283009)
Procedure, shortened: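 Readout: reporter transcript levels via RT-PCR, 6-FAM primer-extension labelling, HpaI digestion and capillary electrophoresis. Cells: HepG2 carrying transfected RARg-GAL4 chimera plus UAS reporter set. Dosing 24 h; DMSO negative control.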

[9] = target: human RAR-related Orphan Receptor beta (RORb), RORB (gene 6096) (UniProt Q92753); assay: ATG_RORb_TRANS: Attagene TRANS-FACTORIAL HepG2 Assay for human RAR-related Orphan Receptor beta (RORb) (AID 2283010)
Procedure, shortened: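 HepG2, transient MRTU transfection (GAL4-UAS reporters, exogenous NR-Gal4 chimeras); 24 h compound exposure; total RNA → RT-PCR → 6-FAM primer extension → HpaI digest → CE fluorescence. Positive direction vs DMSO baseline.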

Chain of Peroxisome proliferator-activated receptor gamma (Homo sapiens) (P37231 whole entry, looked up, the tested form may be a part): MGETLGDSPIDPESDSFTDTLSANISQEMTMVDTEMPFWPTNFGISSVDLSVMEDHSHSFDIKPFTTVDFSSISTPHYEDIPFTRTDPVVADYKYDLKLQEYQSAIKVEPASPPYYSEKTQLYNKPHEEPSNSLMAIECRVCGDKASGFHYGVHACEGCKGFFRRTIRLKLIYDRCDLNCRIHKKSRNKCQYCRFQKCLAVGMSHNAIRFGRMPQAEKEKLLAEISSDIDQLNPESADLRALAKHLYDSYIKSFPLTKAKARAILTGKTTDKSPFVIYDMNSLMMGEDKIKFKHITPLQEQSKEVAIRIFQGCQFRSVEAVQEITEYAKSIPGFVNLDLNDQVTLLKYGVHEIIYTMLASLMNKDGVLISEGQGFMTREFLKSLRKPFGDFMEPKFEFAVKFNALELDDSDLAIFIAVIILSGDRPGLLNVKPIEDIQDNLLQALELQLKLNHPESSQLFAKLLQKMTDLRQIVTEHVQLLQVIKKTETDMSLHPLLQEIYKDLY
Chain of human Retinoic Acid Receptor beta (RARb), RARB (gene 5915) (P10826 whole entry, looked up): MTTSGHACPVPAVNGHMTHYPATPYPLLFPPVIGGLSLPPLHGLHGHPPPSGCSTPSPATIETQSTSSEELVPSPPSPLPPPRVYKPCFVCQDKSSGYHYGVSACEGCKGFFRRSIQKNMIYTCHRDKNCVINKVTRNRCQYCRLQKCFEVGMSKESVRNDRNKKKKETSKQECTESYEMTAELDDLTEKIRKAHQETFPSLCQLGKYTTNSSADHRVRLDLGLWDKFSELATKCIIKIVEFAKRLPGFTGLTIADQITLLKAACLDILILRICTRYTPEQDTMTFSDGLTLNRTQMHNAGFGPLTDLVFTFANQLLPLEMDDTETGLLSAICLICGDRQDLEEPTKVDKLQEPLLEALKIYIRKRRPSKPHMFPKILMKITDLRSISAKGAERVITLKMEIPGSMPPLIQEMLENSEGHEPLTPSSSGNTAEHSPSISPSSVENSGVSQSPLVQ
Chain of Retinoic acid receptor alpha (Homo sapiens) (P10276 whole entry, looked up, the tested form may be a part): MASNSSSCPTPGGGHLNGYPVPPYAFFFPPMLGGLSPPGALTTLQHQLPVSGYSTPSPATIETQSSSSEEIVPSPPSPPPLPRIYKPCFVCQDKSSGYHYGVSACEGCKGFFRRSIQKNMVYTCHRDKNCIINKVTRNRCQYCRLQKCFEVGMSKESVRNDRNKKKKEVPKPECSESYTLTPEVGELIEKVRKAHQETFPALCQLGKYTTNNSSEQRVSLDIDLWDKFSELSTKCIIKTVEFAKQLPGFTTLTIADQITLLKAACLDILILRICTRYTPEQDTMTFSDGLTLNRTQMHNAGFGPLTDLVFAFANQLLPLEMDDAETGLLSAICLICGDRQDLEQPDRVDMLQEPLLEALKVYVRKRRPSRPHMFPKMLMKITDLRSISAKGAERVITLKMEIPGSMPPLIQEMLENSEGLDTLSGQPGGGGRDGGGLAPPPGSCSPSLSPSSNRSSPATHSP
Chain of human Peroxisome Proliferator-activated Receptor delta (PPARd), PPARD (gene 5467) (Q03181 whole entry, looked up, the tested form may be a part): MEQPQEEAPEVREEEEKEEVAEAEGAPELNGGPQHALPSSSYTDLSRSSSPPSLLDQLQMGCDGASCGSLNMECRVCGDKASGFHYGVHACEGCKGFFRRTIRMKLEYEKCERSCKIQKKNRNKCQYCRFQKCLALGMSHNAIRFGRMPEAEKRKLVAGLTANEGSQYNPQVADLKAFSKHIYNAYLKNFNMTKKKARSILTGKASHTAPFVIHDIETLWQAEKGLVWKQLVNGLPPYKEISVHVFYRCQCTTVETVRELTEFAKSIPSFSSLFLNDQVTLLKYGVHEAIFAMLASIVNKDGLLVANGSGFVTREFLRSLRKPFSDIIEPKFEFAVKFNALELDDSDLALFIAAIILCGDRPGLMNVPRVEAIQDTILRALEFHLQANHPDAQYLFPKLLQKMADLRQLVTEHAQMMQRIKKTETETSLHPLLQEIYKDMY
Chain of human Retinoic Acid Receptor gamma (RARg), RARG (gene 5916) (P13631 whole entry, looked up, the tested form may be a part): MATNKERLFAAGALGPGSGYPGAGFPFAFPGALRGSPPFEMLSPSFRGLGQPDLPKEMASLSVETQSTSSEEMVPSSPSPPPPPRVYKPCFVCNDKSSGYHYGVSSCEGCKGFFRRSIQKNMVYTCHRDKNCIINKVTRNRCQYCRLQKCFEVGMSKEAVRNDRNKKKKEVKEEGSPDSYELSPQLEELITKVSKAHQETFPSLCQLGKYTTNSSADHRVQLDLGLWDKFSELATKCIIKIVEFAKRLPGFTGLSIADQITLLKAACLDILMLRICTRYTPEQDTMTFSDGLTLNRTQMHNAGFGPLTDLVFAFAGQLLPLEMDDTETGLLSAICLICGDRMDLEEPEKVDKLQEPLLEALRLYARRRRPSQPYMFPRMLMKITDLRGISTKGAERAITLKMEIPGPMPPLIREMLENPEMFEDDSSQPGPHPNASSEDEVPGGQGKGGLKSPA
Chain of Nuclear receptor subfamily 1 group I member 2 (Homo sapiens) (O75469 whole entry, looked up, the tested form may be a part): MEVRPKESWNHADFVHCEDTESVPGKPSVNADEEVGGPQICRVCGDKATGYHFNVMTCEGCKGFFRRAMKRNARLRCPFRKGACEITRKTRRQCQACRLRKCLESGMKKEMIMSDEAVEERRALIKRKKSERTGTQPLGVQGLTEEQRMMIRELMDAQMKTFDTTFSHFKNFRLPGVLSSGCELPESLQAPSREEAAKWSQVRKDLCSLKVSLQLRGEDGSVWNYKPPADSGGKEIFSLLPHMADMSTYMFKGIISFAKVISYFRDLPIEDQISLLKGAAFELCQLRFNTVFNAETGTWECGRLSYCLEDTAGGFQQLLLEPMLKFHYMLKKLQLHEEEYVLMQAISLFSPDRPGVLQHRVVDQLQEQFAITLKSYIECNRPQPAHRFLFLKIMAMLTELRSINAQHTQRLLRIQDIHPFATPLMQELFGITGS
Chain of human RAR-related Orphan Receptor beta (RORb), RORB (gene 6096) (Q92753 whole entry, looked up, the tested form may be a part): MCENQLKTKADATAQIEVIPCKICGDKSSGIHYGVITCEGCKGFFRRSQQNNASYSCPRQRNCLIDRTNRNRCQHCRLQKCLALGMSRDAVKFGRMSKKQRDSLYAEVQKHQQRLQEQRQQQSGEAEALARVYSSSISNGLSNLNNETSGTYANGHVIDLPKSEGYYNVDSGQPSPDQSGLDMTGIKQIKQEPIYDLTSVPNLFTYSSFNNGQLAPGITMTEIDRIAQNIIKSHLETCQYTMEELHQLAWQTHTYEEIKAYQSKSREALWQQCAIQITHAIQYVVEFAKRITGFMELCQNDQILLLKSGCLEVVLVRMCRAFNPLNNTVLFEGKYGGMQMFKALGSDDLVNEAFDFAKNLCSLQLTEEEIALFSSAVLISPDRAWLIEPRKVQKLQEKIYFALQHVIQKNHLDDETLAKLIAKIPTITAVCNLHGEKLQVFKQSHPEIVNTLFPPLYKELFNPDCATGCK

With CC(C)(c1ccc(Oc2ccc(N)cc2)cc1)c1ccc(Oc2ccc(N)cc2)cc1 the outcome [1] was “inactive”, the AC50 [2] was 1.69 µM (active) and the AC50 [3] was 2.28 µM (active).
With NCCN the outcome [1] was “inactive”, the outcome [4] was “inactive” and the outcome [5] was “inactive”. For the same compound, the outcome [2] was “inactive”.
For Clc1ccc(Nc2nnc(Cc3ccncc3)c3ccccc23)cc1, the outcome [1] was “inactive”, the outcome [6] was “inactive” and the outcome [7] was “inactive”. For the same compound, the AC50 [2] was 26.9 µM (active), the AC50 [3] was 3.3 µM (active) and the outcome [8] was “inactive”.
With Clc1ccc2c(Cl)ccnc2c1 the outcome [1] was “inactive”, the outcome [4] was “inactive” and the outcome [5] was “inactive”. For the same compound, the AC50 [2] was 16.9 µM (active), the AC50 [3] was 25.8 µM (active) and the outcome [8] was “inactive”.
For CNNCc1ccc(C(=O)NC(C)C)cc1, the outcome [1] was “inactive”, the outcome [2] was “inactive” and the outcome [3] was “inactive”. For the same compound, the outcome [9] was “inactive”.
For Nc1ccc(O)c(C(=O)O)c1, the outcome [1] was “inactive”, the outcome [4] was “inactive” and the outcome [2] was “inactive”. For the same compound, the outcome [8] was “inactive” and the outcome [9] was “inactive”.
For Cc1ccccc1OCC(=O)O, the outcome [1] was “inactive” and the outcome [4] was “inactive”.
For CCCCCCc1ccc(N)cc1, the outcome [1] was “inactive”, the outcome [2] was “inactive” and the outcome [3] was “inactive”.
In the case of C=C(c1ccc(C(=O)O)cc1)c1cc2c(cc1C)C(C)(C)CCC2(C)C, the outcome [1] is reported as “inactive”, the AC50 [2] is reported as 11.1 µM (active) and 14.2 µM (active) and the outcome [3] is reported as “inactive”.
For c1ccc(CNc2ncnc3c2ncn3C2CCCCO2)cc1 (stereo not drawn), the outcome [1] was “inactive”, the outcome [4] was “inactive” and the outcome [5] was “inactive”. The AC50 [2] was 70.6 µM (active), the AC50 [3] was 6.85 µM (active) and the outcome [8] was “inactive”.
In the case of CCCCCCCCCCCCCCCC(=O)OC, the outcome [1] is reported as “inactive”, the outcome [4] is reported as “inactive” and the outcome [5] is reported as “inactive”. The outcome [2] was “inactive”, the outcome [3] was “inactive” and the outcome [8] was “inactive”.
With COC1=CC(=O)C[C@@H](C)[C@]12Oc1c(Cl)c(OC)cc(OC)c1C2=O the outcome [1] was “inactive”, the outcome [6] was “inactive” and the AC50 [7] was 28.3 µM (active). For the same compound, the outcome [2] was “inactive”, the outcome [3] was “inactive” and the outcome [8] was “inactive”.
For CCc1ccccc1O, the outcome [1] was “inactive”, the outcome [2] was “inactive” and the AC50 [3] was 15.7 µM (active). The outcome [8] was “inactive”.
